Measurements: PubChem BioAssay (NCI)
Where “and” joins values, the source holds several entries; their conditions need not be identical. Equal entries are not always repeated. The panel holds about 83,000 compounds, 20% with a hit somewhere; the sample as a whole holds those more often.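 Method: cells in 96-well plates; compound added at one concentration; 48 h incubation; percent growth measured; values under 10 scored active.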 Calls of active or inactive are those of the source.

Tests used:
Test in all cases: NCI-60 one-dose screen, 48 h (100 = growth as untreated, 0 = no growth, -100 = all killed)
Settings in all cases: 10 µM unless noted
NCI-H23 lung = system: NCI-H23 lung
NCI-H226 lung = system: NCI-H226 lung
NCI-H322M lung = system: NCI-H322M lung
HOP-62 NSCLC = system: HOP-62 NSCLC
NCI-H460 lung = system: NCI-H460 lung
HOP-92 NSCLC = system: HOP-92 NSCLC
NCI-H522 lung = system: NCI-H522 lung
A549/ATCC NSCLC = system: A549/ATCC NSCLC
786-0 renal = system: 786-0 renal
COLO 205 colon = system: COLO 205 colon
DU-145 prostate = system: DU-145 prostate
K-562 leukemia = system: K-562 leukemia
MALME-3M melanoma = system: MALME-3M melanoma
MDA-MB-231 breast = system: MDA-MB-231 breast
RXF 393 renal = system: RXF 393 renal
SF-268 CNS = system: SF-268 CNS
SF-295 CNS = system: SF-295 CNS
SF-539 CNS = system: SF-539 CNS
UACC-257 melanoma = system: UACC-257 melanoma
M14 melanoma = system: M14 melanoma

`N#CSCc1c(Cl)cccc1Cl` was tested. Which growth (NCI-H23 lung) did it give?
The growth was 34.7% (inactive).

What about the growth (NCI-H226 lung) of the same compound?
The growth was 99.3% (inactive).

And the growth (NCI-H322M lung)?
Its growth is 97.9% (inactive).

And the growth (HOP-62 NSCLC)?
Its growth is 79.1% (inactive).

What about the growth (NCI-H460 lung) of the same compound?
The growth was 106% (inactive).

What about the growth (HOP-92 NSCLC) of the same compound?
The growth was 53.7% (inactive).

What about the growth (NCI-H522 lung) of the same compound?
Its growth is 43.8% (inactive).

And the growth (A549/ATCC NSCLC)?
The growth was 97.6% (inactive).

What about the growth (786-0 renal) of the same compound?
Its growth is 71.5% (inactive).

What about the growth (COLO 205 colon) of the same compound?
Its growth is 49.6% (inactive).

What about the growth (DU-145 prostate) of the same compound?
The growth was 21% (inactive).

And the growth (K-562 leukemia)?
The growth was 83.8% (inactive).

And the growth (MALME-3M melanoma)?
The growth was 47.1% (inactive).

What about the growth (MDA-MB-231 breast) of the same compound?
The growth was 80.4% (inactive).

And the growth (RXF 393 renal)?
The growth was 50.1% (inactive).

And the growth (SF-268 CNS)?
Its growth is 53.3% (inactive).

And the growth (SF-295 CNS)?
The growth was 94.8% (inactive).

And the growth (SF-539 CNS)?
Its growth is 88.5% (inactive).

And the growth (UACC-257 melanoma)?
The growth was 79.5% (inactive).

What about the growth (M14 melanoma) of the same compound?
The growth was 9.86% (active).

How did the growth (NCI-H23 lung) turn out when `COC(=O)c1nc(=S)[nH]c(C(=O)OC)c1C(=O)c1ccc2ccccc2c1` was run?
The growth was 97.9% (inactive).

And the growth (NCI-H226 lung)?
Its growth is 86.9% (inactive).

What about the growth (NCI-H322M lung) of the same compound?
The growth was 97.7% (inactive).

What about the growth (HOP-62 NSCLC) of the same compound?
The growth was 106% (inactive).

What about the growth (NCI-H460 lung) of the same compound?
The growth was 111% (inactive).

And the growth (HOP-92 NSCLC)?
Its growth is 101% (inactive).

And the growth (NCI-H522 lung)?
Its growth is 102% (inactive).

What about the growth (A549/ATCC NSCLC) of the same compound?
The growth was 120% (inactive).

What about the growth (786-0 renal) of the same compound?
Its growth is 114% (inactive).

What about the growth (COLO 205 colon) of the same compound?
The growth was 96.8% (inactive).

And the growth (DU-145 prostate)?
The growth was 110% (inactive).

And the growth (K-562 leukemia)?
Its growth is 102% (inactive).

What about the growth (MALME-3M melanoma) of the same compound?
Its growth is 94.5% (inactive).

What about the growth (MDA-MB-231 breast) of the same compound?
Its growth is 90.4% (inactive).

And the growth (RXF 393 renal)?
Its growth is 99.6% (inactive).

What about the growth (SF-268 CNS) of the same compound?
The growth was 102% (inactive).

And the growth (SF-295 CNS)?
The growth was 98.6% (inactive).

And the growth (SF-539 CNS)?
The growth was 92.5% (inactive).

And the growth (UACC-257 melanoma)?
Its growth is 112% (inactive).

And the growth (M14 melanoma)?
Its growth is 112% (inactive).

How did the growth (NCI-H23 lung) turn out when `Cc1ccc2c(ccc3c[n+]4c5ccccc5ccc4n32)c1` was run?
Its growth is 10.4% (inactive).

What about the growth (NCI-H226 lung) of the same compound?
The growth was 7.48% (active).

And the growth (NCI-H322M lung)?
The growth was 12.7% (inactive).

And the growth (HOP-62 NSCLC)?
The growth was 0.81% (active).

What about the growth (NCI-H460 lung) of the same compound?
The growth was 1.99% (active).

What about the growth (HOP-92 NSCLC) of the same compound?
Its growth is -11.1% (active).

What about the growth (NCI-H522 lung) of the same compound?
Its growth is -33.4% (active).

And the growth (A549/ATCC NSCLC)?
The growth was 4.82% (active).

What about the growth (786-0 renal) of the same compound?
The growth was 27.4% (inactive).

What about the growth (COLO 205 colon) of the same compound?
Its growth is -34.2% (active).

And the growth (DU-145 prostate)?
The growth was 20.7% (inactive).

What about the growth (K-562 leukemia) of the same compound?
Its growth is 6.39% (active).

What about the growth (MALME-3M melanoma) of the same compound?
The growth was -45.5% (active).

What about the growth (MDA-MB-231 breast) of the same compound?
Its growth is 19.6% (inactive).

What about the growth (RXF 393 renal) of the same compound?
The growth was 28.9% (inactive).

And the growth (SF-268 CNS)?
The growth was 1.4% (active).

What about the growth (SF-295 CNS) of the same compound?
The growth was -1.86% (active).

What about the growth (SF-539 CNS) of the same compound?
Its growth is -3.04% (active).

And the growth (UACC-257 melanoma)?
Its growth is -36% (active).

And the growth (M14 melanoma)?
The growth was 2.99% (active).

With `O=C(Nc1ccccc1)Oc1c(Cl)c(Cl)c(Cl)c(Cl)c1Cl` as the compound, how does the growth (NCI-H23 lung) read?
Its growth is 93.8% (inactive) and 93.2% (inactive).

And the growth (NCI-H226 lung)?
The growth was 96.2% (inactive) and 88.3% (inactive).

And the growth (NCI-H322M lung)?
Its growth is 94.1% (inactive) and 106% (inactive).

What about the growth (HOP-62 NSCLC) of the same compound?
The growth was 101% (inactive) and 78.8% (inactive).

What about the growth (NCI-H460 lung) of the same compound?
The growth was 109% (inactive) and 103% (inactive).

What about the growth (HOP-92 NSCLC) of the same compound?
The growth was 74.9% (inactive) and 63.8% (inactive).

And the growth (NCI-H522 lung)?
Its growth is 87.9% (inactive).

And the growth (A549/ATCC NSCLC)?
Its growth is 106% (inactive) and 91.9% (inactive).

What about the growth (786-0 renal) of the same compound?
Its growth is 105% (inactive) and 97.1% (inactive).

What about the growth (COLO 205 colon) of the same compound?
Its growth is 97.9% (inactive) and 106% (inactive).

What about the growth (DU-145 prostate) of the same compound?
Its growth is 110% (inactive) and 101% (inactive).

What about the growth (K-562 leukemia) of the same compound?
The growth was 101% (inactive) and 93.9% (inactive).

What about the growth (MALME-3M melanoma) of the same compound?
Its growth is 89% (inactive) and 104% (inactive).

What about the growth (MDA-MB-231 breast) of the same compound?
Its growth is 88.2% (inactive) and 94.2% (inactive).

What about the growth (RXF 393 renal) of the same compound?
Its growth is 113% (inactive) and 110% (inactive).

What about the growth (SF-268 CNS) of the same compound?
Its growth is 94.2% (inactive) and 98.8% (inactive).

And the growth (SF-295 CNS)?
Its growth is 97.4% (inactive) and 91.8% (inactive).

What about the growth (SF-539 CNS) of the same compound?
Its growth is 99.7% (inactive) and 90.6% (inactive).

What about the growth (UACC-257 melanoma) of the same compound?
The growth was 109% (inactive) and 103% (inactive).

What about the growth (M14 melanoma) of the same compound?
Its growth is 101% (inactive) and 95.3% (inactive).

Which results are given for `c1ccc2c(c1)Nc1cc3ccccc3cc1N2`?
growth (NCI-H23 lung): 30.3% (inactive); growth (NCI-H226 lung): 80.5% (inactive); growth (NCI-H322M lung): 48.5% (inactive); growth (HOP-62 NSCLC): 41.4% (inactive); growth (NCI-H460 lung): 51.7% (inactive); growth (HOP-92 NSCLC): 85% (inactive); growth (NCI-H522 lung): -14.7% (active); growth (A549/ATCC NSCLC): 41.5% (inactive); growth (786-0 renal): 66.6% (inactive); growth (COLO 205 colon): -43.7% (active); growth (DU-145 prostate): 60.9% (inactive); growth (K-562 leukemia): 20.9% (inactive); growth (MALME-3M melanoma): 28.4% (inactive); growth (MDA-MB-231 breast): 33.1% (inactive); growth (RXF 393 renal): 63.3% (inactive); growth (SF-268 CNS): 66.2% (inactive); growth (SF-295 CNS): 46.2% (inactive); growth (SF-539 CNS): 39.1% (inactive); growth (UACC-257 melanoma): 37.4% (inactive); growth (M14 melanoma): 23.9% (inactive)

With `Oc1ccc(/C=N/NC(=S)Nc2ccccc2)nc1` as the compound, how does the growth (NCI-H23 lung) read?
The growth was 14.9% (inactive).

And the growth (NCI-H226 lung)?
The growth was 5.69% (active).

What about the growth (NCI-H322M lung) of the same compound?
The growth was 21.2% (inactive).

What about the growth (HOP-62 NSCLC) of the same compound?
Its growth is 12.2% (inactive).

What about the growth (NCI-H460 lung) of the same compound?
Its growth is 2.79% (active).

What about the growth (HOP-92 NSCLC) of the same compound?
Its growth is -0.553% (active).

What about the growth (NCI-H522 lung) of the same compound?
Its growth is -14.2% (active).

What about the growth (A549/ATCC NSCLC) of the same compound?
The growth was 11.5% (inactive).

And the growth (786-0 renal)?
Its growth is -21% (active).

And the growth (COLO 205 colon)?
Its growth is 24.4% (inactive).

What about the growth (DU-145 prostate) of the same compound?
The growth was 12.3% (inactive).

What about the growth (K-562 leukemia) of the same compound?
The growth was 14.1% (inactive).

What about the growth (MALME-3M melanoma) of the same compound?
Its growth is 14.4% (inactive).

What about the growth (MDA-MB-231 breast) of the same compound?
The growth was 49.3% (inactive).

And the growth (RXF 393 renal)?
The growth was 3.06% (active).

And the growth (SF-268 CNS)?
Its growth is 18.7% (inactive).

What about the growth (SF-295 CNS) of the same compound?
The growth was 25.3% (inactive).

What about the growth (SF-539 CNS) of the same compound?
Its growth is 1.01% (active).

And the growth (UACC-257 melanoma)?
Its growth is 4.98% (active).

What about the growth (M14 melanoma) of the same compound?
The growth was -34.8% (active).
